Compounds with a hit are over-represented: about 19% of the library has one in this group of screens.
TGFb SMAD3 inh: qHTS for Inhibitors of TGF-b; HepG2 CAGA-GFP TGF-b/SMAD3 reporter, GFP fluorescence, 18 h; TGF-beta stimulated, 500 pg/mL final; Potency, µM (titrated, usually from 46.1 µM), without a hit: top-dose activity, negative = inhibition, most hits filed as inhibitors; 410,000 tested, 1.2% active; also: potency is read from the fitted curve at half-maximal effect; % is scaled to controls: 0 for no effect and ±100 for the full control effect; nearly all actives have a fitted effect of over 65% in size
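Cell-based qHTS in HEPG2 carrying a CAGA-GFP Smad reporter; compounds added before 500 pg/mL final TGF-beta, 18 h incubation at 37 degrees C, GFP fluorescence quantified per cell by imaging cytometry.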
DT40 TDP1 CPT: qHTS for Inhibitors of human tyrosyl-DNA phosphodiesterase 1 (TDP1): qHTS in cells in presence of CPT | 420,000 tested, 12% active | chicken DT40 Tdp1-/-;hTDP1 cells + 20 nM CPT, ATP luminescence, 48 h | Potency, µM (series often up to 46.2 µM), for inactives: at the top dose activity change, negative = growth inhibition, most hits filed as inhibitors; also: potency is read from the fitted curve at half-maximal effect; % is scaled to controls: 0 for no effect and ±100 for the full control effect; nearly all actives have a fitted effect of over 55% in size
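Chicken DT40 Tdp1-/- cells complemented with human TDP1, 400 cells/well, exposed to compounds plus 20 nM camptothecin for at least 48 h at 37 C; viability read as ATP content by CellTiter-Glo luminescence.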
HepG2 viability: qHTS for Inhibitors of TGF-b: Cytotox Counterscreen; HepG2 CAGA-GFP viability, ATP luminescence, 18 h; Potency, µM (top dose mostly 46.1 µM), for the others: at the top dose activity change, negative = cytotoxicity, usual class: cytotoxic; 410,000 tested, 0.76% active; AID 588856, 2011; also: potency is read from the fitted curve at half-maximal effect
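CellTiter-Glo luminescence gave cytotoxicity after 18 hours at 37 degrees C. The cells were HepG2 CAGA-GFP in 1% FBS DMEM, stimulated with 500 pg/mL TGF-beta after compound addition. %Activity was normalised to no-cell wells (complete cell-killing) and DMSO (no toxicity), and curves were fitted and classified.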
IL-1B inflam inh: qHTS for Inhibitors of Inflammasome Signaling: IL-1-beta AlphaLISA Primary Screen. activity change, % at 57.5 µM. THP-1 LPS/ATP IL-1B secretion, AlphaLISA, 16 h; hits give low values. AID 743279, 2014. 360,000 tested, 4.7% active; in the data active = activity change below about -50%; inconclusive = mostly about -30% to -49%; also: % is scaled to controls: 0 for no effect and ±100 for the full control effect
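Secreted IL-1B measured by AlphaLISA bead assay after 16 h compound exposure of THP-1 cells; compounds (final up to 57.5 uM) added 1 h before LPS (250 ng/mL) and ATP (1.25 mM) stimulation; lower signal means less secretion.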
DT40 TDP1 no CPT: qHTS for Inhibitors of human tyrosyl-DNA phosphodiesterase 1 (TDP1): qHTS in cells in absence of CPT. DT40 Tdp1-/- hTDP1 cells, no CPT, ATP luminescence, 48 h. Potency, µM (titrated, usually from 46.2 µM), inactives show top-dose activity change, negative = growth inhibition, actives largely listed as inhibitors. 420,000 tested, 15% active. AID 686978, 2013; also: potency is read from the fitted curve at half-maximal effect; % is scaled to controls: 0 for no effect and ±100 for the full control effect; nearly all actives have a fitted effect of over 55% in size
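Compound effects on proliferation are scored in DT40 Tdp1-/-;hTDP1 cells in the absence of CPT. ATP levels (CellTiter-Glo luminescence) are recorded after a ≥48 hr, 37 °C incubation.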
S-ASM inh: Inhibitors of Secretory Acid Sphingomyelinase (S-ASM): qHTS; Sphingomyelin phosphodiesterase (Homo sapiens), P17405; placental ASM, HMU-PC fluorogenic substrate, 60 min; Potency, µM (series often up to 57.5 µM), inactives show top-dose activity change, negative = inhibition, actives largely listed as inhibitors; 340,000 tested, 0.006% active; AID 504937, 2011; also: potency is read from the fitted curve at half-maximal effect
Target sequence (P17405 47-631 limits assumed): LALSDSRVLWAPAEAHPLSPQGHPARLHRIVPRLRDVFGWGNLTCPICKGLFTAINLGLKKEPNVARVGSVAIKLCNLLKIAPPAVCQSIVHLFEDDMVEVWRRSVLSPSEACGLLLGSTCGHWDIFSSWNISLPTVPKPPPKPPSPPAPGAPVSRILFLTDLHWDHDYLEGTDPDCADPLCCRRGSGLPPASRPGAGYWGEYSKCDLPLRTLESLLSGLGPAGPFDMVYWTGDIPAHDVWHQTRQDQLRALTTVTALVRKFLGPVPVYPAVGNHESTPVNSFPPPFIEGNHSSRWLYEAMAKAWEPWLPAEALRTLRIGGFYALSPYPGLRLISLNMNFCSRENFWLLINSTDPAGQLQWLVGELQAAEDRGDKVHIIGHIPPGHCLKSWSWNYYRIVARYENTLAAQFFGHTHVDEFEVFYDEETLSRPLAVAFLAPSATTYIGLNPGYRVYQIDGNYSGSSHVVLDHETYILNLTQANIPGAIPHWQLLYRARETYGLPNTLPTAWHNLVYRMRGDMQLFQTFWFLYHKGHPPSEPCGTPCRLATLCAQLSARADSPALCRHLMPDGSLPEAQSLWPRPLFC
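Fluorescence read-out (Ex 386 nm, Em 447 nm) after stopping the reaction at pH 10. Enzyme: ASM from human placenta; substrate HMU-PC0, 9 uM final; 60 min, 37 °C. Compound preincubation 10 min, ambient temperature.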
* hit, by the source's call. Unless noted, calls follow the shape of the dose curve; as a rule, active = well fitted curve in the direction sought with a large enough effect; inconclusive = small, poorly fitted or top-dose-only effect, or another doubt; inactive = no such curve, though single readings can be large; an effect the other way counts as inactive or inconclusive.

O=C(CCS(=O)(=O)c1cccc2nonc12)Nc1c(F)cccc1F was read as TGFb SMAD3 inh inconclusive, DT40 TDP1 CPT -21.0%, HepG2 viability -0.7% and DT40 TDP1 no CPT inconclusive.
Screening Cn1nnnc1SCCNS(=O)(=O)c1ccccc1 returned TGFb SMAD3 inh -7.3%, DT40 TDP1 CPT -3.9%, HepG2 viability 6.8%, IL-1B inflam inh 0.0, DT40 TDP1 no CPT -21.8% and S-ASM inh 2.0%.
Cc1cc(C)c(NC(=O)Nc2ccccc2C)c(Cl)c1 was read as TGFb SMAD3 inh -7.0%, DT40 TDP1 CPT 3.5%, HepG2 viability 1.26µM*, IL-1B inflam inh -15.4, DT40 TDP1 no CPT 11.5% and S-ASM inh 0.6%.
For CC(C)CNC(=O)C1(C)CCCN1C(=O)Cc1cccc2ccccc12 (stereo not given) the results were TGFb SMAD3 inh 0.8%, DT40 TDP1 CPT 9.2µM*, HepG2 viability -8.6%, IL-1B inflam inh 34.8 and DT40 TDP1 no CPT 8.2µM*.
For CSCCNC(=O)C1(C)CCN1C(=O)c1ccc(C(C)(C)C)cc1 (stereo not given) the results were TGFb SMAD3 inh -6.3%, DT40 TDP1 CPT 18.4µM*, HepG2 viability -6.6%, IL-1B inflam inh 30.8 and DT40 TDP1 no CPT 14.6µM*.
`COC(=O)c1ccc2nc(-c3ccc(F)cc3)c(Cc3cccc(F)c3)n2c1` gave DT40 TDP1 CPT -27.9%, IL-1B inflam inh 0.0 and DT40 TDP1 no CPT -28.3%.
For O=C(COC(=O)/C=C/c1ccc(S(=O)(=O)N2CCOCC2)cc1)NC1CCCCCCC1 the results were TGFb SMAD3 inh -7.0%, DT40 TDP1 CPT -8.0%, HepG2 viability -17.9%, IL-1B inflam inh -9.3, DT40 TDP1 no CPT -5.8% and S-ASM inh -2.8%.
Screening CCC(C)NC(=O)c1ccc2c(Cl)c3c(nc2c1)CCC3 (stereo not given) returned TGFb SMAD3 inh -11.7%, DT40 TDP1 CPT -16.5%, HepG2 viability -43.1%, IL-1B inflam inh inconclusive, DT40 TDP1 no CPT -18.0% and S-ASM inh -13.1%.
For CC(/C=N\NC(=O)Cn1cncn1)=C/c1ccc(C(C)C)cc1 the results were TGFb SMAD3 inh 12.2%, DT40 TDP1 CPT 5.8%, HepG2 viability -2.9%, IL-1B inflam inh 19.5, DT40 TDP1 no CPT -5.5% and S-ASM inh -0.7%.
Screening O=[N+]([O-])c1ccccc1S(=O)(=O)NCCC1=CCCCC1 returned TGFb SMAD3 inh -41.3%, DT40 TDP1 CPT 18.4µM*, HepG2 viability -20.6%, IL-1B inflam inh -26.1, DT40 TDP1 no CPT 20.6µM* and S-ASM inh 3.1%.
Screening Cc1csc(NC(=O)CCC(=O)N(CC(=O)NC2CCCC2)Cc2ccco2)n1 returned TGFb SMAD3 inh 0.4%, DT40 TDP1 CPT -20.8%, HepG2 viability 0.2%, IL-1B inflam inh 7.5, DT40 TDP1 no CPT -5.6% and S-ASM inh 3.9%.
`Cc1nc(N)sc1N=Nc1ccccc1C(F)(F)F` gave TGFb SMAD3 inh 0.0%, DT40 TDP1 CPT inconclusive, HepG2 viability -20.9%, IL-1B inflam inh -70.8*, DT40 TDP1 no CPT inconclusive and S-ASM inh -5.9%.
